Bioassay records (PubChem)
Epigenetic reg: Quantitative High-Throughput Screen for Regulators of Epigenetic Control; murine LDR cells, GFP reporter derepression, 30 h; Potency, µM (top dose mostly 53.9 µM), for the others: at the highest dose GFP activation, hits mostly activators; 0.2% of 280,000 active; active = well fitted activation curve with a large enough effect; inconclusive = small, poorly fitted or top-dose-only effect; note: potency is the fitted concentration of half-maximal effect; % of control where 0% means no effect; nearly all actives have a fitted effect of over 60% in size
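Reporter derepression read as number of fluorescent GFP-positive objects, 20-120 um in size, counted by laser-scanning cytometer. Mouse LDR line with an epigenetically silenced CMV-GFP locus; compound incubation 30 h, 37 C.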
TRHR enhancer: qHTS for Small Molecule Agonists and Allosteric Enhancers of Human TRH Receptor: Primary Screen for Enhancers | enhancement, % at 2 µM | TRHR cells, fluo-8 calcium fluorescence, EC20 TRH enhancement | AID 493056, 2011 | 0.66% of 360,000 active; in the data active = enhancement above about 30%; note: 0% is about no effect
Target sequence (P34981 whole entry, looked up): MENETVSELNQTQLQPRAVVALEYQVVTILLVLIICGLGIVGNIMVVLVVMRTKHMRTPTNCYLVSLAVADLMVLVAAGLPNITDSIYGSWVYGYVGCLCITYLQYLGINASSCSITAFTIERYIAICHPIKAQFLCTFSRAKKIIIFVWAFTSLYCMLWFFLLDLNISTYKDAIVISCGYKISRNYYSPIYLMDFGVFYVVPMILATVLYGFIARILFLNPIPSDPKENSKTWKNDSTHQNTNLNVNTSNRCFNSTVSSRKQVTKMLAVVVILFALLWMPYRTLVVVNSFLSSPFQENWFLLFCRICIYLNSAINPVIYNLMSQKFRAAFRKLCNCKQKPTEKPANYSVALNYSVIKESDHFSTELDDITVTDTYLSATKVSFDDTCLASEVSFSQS
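TRHR-expressing cells loaded with fluo-8 calcium dye were read kinetically (ex 480/em 530) during compound addition, then stimulated with an EC20 of TRH (10 nM final). Enhancement of the Gq-mediated intracellular calcium response was scored.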
D1 agonist: Allosteric Agonists of the Human D1 Dopamine Receptor: qHTS. 1% of 360,000 active. D(1A) dopamine receptor (Homo sapiens), P21728. HEK293 T-REx D1 cells, calcium flux, agonist mode. activation, % at 2 µM; note: 0% is about no effect
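Inducible HEK293 T-REx D1 cells, force-coupled to calcium signalling, were plated at 4000 cells/well with tetracycline and held overnight at 30 C. After no-wash calcium dye loading, compound-evoked calcium rise over 180 s flagged agonists.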
D1 antag: Antagonist of Human D 1 Dopamine Receptor: qHTS; D(1A) dopamine receptor (Homo sapiens), P21728; HEK293 TREx D1 cells, calcium flux, dopamine EC80; hits give low values; activity change, negative = inhibition, % at 10 µM; 3.2% of 360,000 active; in the data active = activity change below about -30%; note: % is set by controls: 0 for no effect and ±100 for the full control effect
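Using tetracycline-induced force-coupled D1 Hek293 cells and a calcium dye, signals were followed for 180 s after compound, then for 180 s after EC80 dopamine, to detect inhibitors.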
TRHR ag: qHTS for Small Molecule Agonists and Allosteric Enhancers of Human TRH Receptor: Primary Screen for Agonists; Thyrotropin-releasing hormone receptor (Homo sapiens), P34981; TRHR cells, calcium flux fluo-8, FDSS agonist mode; activation, % at 2 µM; 0.18% of 360,000 active; AID 493084, 2011; note: 0% is about no effect
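TRHR-expressing cells loaded with fluo-8 calcium dye; 23 nL library compound pin-transferred, kinetic FDSS fluorescence (Ex 480/Em 530) recorded about 180 s for agonist-induced calcium release, before a 10 nM TRH EC20 addition for potentiator mode.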
D1 potentiator: Potentiators of Human D1 Dopamine Receptor: qHTS | HEK293 TREx D1 cells, calcium flux, dopamine EC20 potentiation | 0.036% of 360,000 active | potentiation, % at 10 µM; in the data active = potentiation above about 30%; note: 0% is about no effect
* marks the source's active call; other numbers are inactive results; ? = inconclusive; / = no result shown; [ ] = remark or other dose. An excerpt weighted towards active compounds, which were near 4.6% of everything screened. Cut-off read from the data, not from the text of the source, unless noted: active = activation above about 30%; inactive = the rest.

SMILES | Epigenetic reg | TRHR enhancer | D1 agonist | D1 antag | TRHR ag | D1 potentiator
CCN(CC)S(=O)(=O)c1cccc(C(=O)N/N=C2\CCCC(=O)C2)c1 | 0% | -14 | 38* | 21 | 9 | -2
O=C(COc1ccc(C(=O)c2ccccc2)cc1)NC1CCCCC1 | 0% | -2 | 13 | -31* | 0 | -3
COc1ccccc1CCNC(=O)c1ccc(-c2nc(CSc3ccc(C)cc3)c(C)o2)cc1 | 10% | 3 | 10 | -5 | 3 | -2
Fc1cccc(NC(=S)N2CCCC2)c1 | -3% | 5 | 1 | 7 | 0 | -5
Cc1nn(-c2ccccc2)c2sc(C(=O)N3CCCCC3)cc12 | 0% | 6 | 0 | 0 | 0 | -9
CCCCCCCCCC[N+](C)(C)CC/C=C1/c2ccccc2Sc2ccc(Cl)cc21 | / | 8 | 53* | 6 | 1 | -4
CCCCOc1ccc(C)cc1CN(CCO)CCO | 0% | -3 | 6 | 13 | 0 | -3
CN(C)c1ccc(/C=N/NC(=S)NCc2ccccc2)cc1 | -2% | -4 | 1 | -83* | 0 | 0
C/C(=N\NC(=O)c1ccc(O)cc1)c1ccc2c(c1)Nc1ccccc1S2 | 0% | -2 | 2 | -9 | 1 | -9
Cc1ccc(C)c(C(=O)CCC(=O)OCn2nnc3ccccc3c2=O)c1 | / | -1 | 2 | -64* | -1 | -4
Cc1cc(C)cc(N(CCC#N)C(=O)COC(=O)c2ccccc2SCC(=O)N2CCCC2)c1 | / | 0 | 6 | -34* | 2 | -2
O=C(Nc1ccncc1)c1ccc2ccccc2c1 | 0% | 3 | 8 | -38* | 0 | -8
COc1cc2c(cc1OC)C1O[C@](CCCCN3C(=O)c4ccccc4C3=O)(C2)Oc2c1c(=O)oc1ccccc21 | / | 22 | 0 | -5 | 1 | -1
O=C(O)C1CCN(C(=O)c2csc(-c3ccc4c(c3)CCO4)n2)CC1 | 3% | -2 | 3 | -34* | -1 | 1
O=[N+]([O-])c1ccc(/C=N/NC(=S)Nc2ccc(Cl)cc2Cl)s1 | 22µM* | 10 | 5 | -21 | 1 | -3
COc1ccc(Br)cc1CNC(=O)CN1C(=O)CSc2ccc(S(=O)(=O)N3CCOCC3)cc21 | 1% | -9 | -1 | -7 | -1 | -1
C=CC[C@H]1CC(C)=C[C@H](CC=C)N1C(=O)c1cc(COc2ccccc2SC)on1 | / | -2 | 40* | -13 | 2 | 3
C/C(CC(=O)NC1CCCC1)=N\NC(=O)c1ccc([N+](=O)[O-])c(Cl)c1 | 0% | 38* | 1 | 20 | 0 | -5
Cc1ccc(-c2nc(NC(=O)c3nn(C)cc3[N+](=O)[O-])sc2C)cc1 | -3% | -1 | -3 | -17 | -1 | -8
COc1ccc(-c2nc3ccccc3o2)cc1NC(=O)c1ccc(N2CCC(C)CC2)c([N+](=O)[O-])c1 | 0% | 2 | 0 | -3 | 0 | -2
C[C@H](NC(=O)c1nc[nH]c1C(=O)NCc1ccccc1)c1ccccc1 | / | -11 | 1 | -41* | 1 | -4
COc1cccc2cc(-c3nc4ccccc4[nH]3)c(=O)oc12 | / | 4 | 1 | -8 | 0 | -1
COc1ccc(C2N3CC4(C)CN2CC(C)(C3)C4O)cc1OC (centres undefined) | 0% | 31* | 4 | -5 | 0 | -7
Cc1oc2c(cc(NS(=O)(=O)c3ccc(Cl)cc3)c3ccccc32)c1C(=O)O | / | -4 | 3 | 4 | 1 | 0
O=C(OCCN1C(=O)c2cccc3c(N4CCOCC4)ccc(c23)C1=O)c1ccccc1Cl | ? | 12 | 167* | -25 | 0 | 24
SMILES | Epigenetic reg | TRHR enhancer | D1 agonist | D1 antag | TRHR ag | D1 potentiator
COc1cc(CNc2ccc(O)cc2)cc(Br)c1OCc1ccccc1F | 3% | 1 | 0 | -16 | -2 | -4
O=C(c1ccc(Cl)cc1)n1nc(-c2ccco2)nc1NCc1cccs1 | 1% | -1 | 2 | 0 | 0 | -1
C=C1c2ccccc2O[C@H](C(=O)OCC)[C@@H]1CC(C)(C)c1ccccc1 | -3% | / | / | / | / | /
Cc1cccc(OCc2cc(=O)n3c(-c4ccccc4)csc3n2)c1C | 14% | -10 | 6 | -20 | -1 | 0
C=CCOc1ccc(/C=N\NC(N)=S)cc1 | 3% | 33* | 0 | -62* | -1 | -5
N#CC1=C(S)N(c2ccc(F)cc2)C(c2ccco2)NC1=O (centres undefined) | 1% | 5 | 4 | -2 | 0 | -4
CC1=NN(c2ccccc2)C(=O)C1 | 1% | 6 | 4 | 3 | 0 | 2
CC(C)CC(=O)NC(=S)Nc1ccc(NC(=O)c2ccco2)cc1 | ? | 4 | 11 | -36* | 0 | -3
CCOc1ccc(C(=O)c2oc3ccccc3c2NC(=O)Cc2coc3cc(C)cc(C)c23)cc1 | 1% | 1 | 3 | -16 | -2 | 0
CCC(=O)Nc1ccc(C(=O)Nc2ccc(Br)cc2F)cc1 | 8% | 40* | 3 | 1 | 2 | -1
CCN(CCCNC(=O)CN1N=C(c2ccc(OC)cc2)CCC1=O)c1cccc(C)c1 | 1% | -6 | 0 | -40* | -1 | -4
CCn1nc(C(=O)NCC(c2cccs2)N2CCOCC2)c2ccccc2c1=O (centres undefined) | / | 11 | 3 | -35* | -1 | -10
CCOC(=O)c1c(C)[nH]c(CCC(=O)NCCCN2CCN(c3ccc(F)cc3)CC2)c1C | 4% | -4 | 0 | -37* | 0 | -6
Cc1cccc(Nc2c3c(nc4ncnn24)CCC3)c1 | 0% | 4 | 1 | -30* | -3 | -2
O=C(CCC(=O)Nc1ccccc1)N/N=C/c1ccncc1 | 2% | 14 | 5 | -6 | -1 | -4
O=C(O)c1ccc(CN2C(=O)c3cccc4c([N+](=O)[O-])ccc(c34)C2=O)cc1 | / | -12 | 34* | 2 | 12 | -2
C/C=C/c1ccc(OC(C)=O)c(OC)c1 | 0% | 2 | -4 | 9 | -1 | -1
CCN(CC)CCNC(=O)c1ccc(NC(=O)c2ccccc2-c2ccc(C(F)(F)F)cc2)cc1 | / | -2 | 70* | -19 | 0 | -3
CSc1cccc(NS(=O)(=O)c2ccc3[nH]cc(C(=O)N4CCCC4)c(=O)c3c2)c1 | -1% | 14 | 2 | 10 | 0 | 9
